Assay results published in PubChem BioAssay (Tox21).
Inconclusive results are not listed. Unmarked numbers belong to inactive results. The source made the active and inactive calls. The call rests on the fitted dose curve; in most records, active means well fitted activation curve with a large enough effect in the signal ratio in the repeat runs (not every such curve was filed as active); inconclusive means weak or mixed curves; inactive means flat fitted curve, though single readings scatter; the % refers to the signal ratio.

Assay: qHTS assay to identify small molecule agonists of the hypoxia (HIF-1) signaling pathway (AID 1224846)
Conditions: HRE-bla ME-180 cells, beta-lactamase ratio, 17 h; series mostly up to 76.8 µM; activation: at the top concentration
Text: U.S. Tox21 Program National Center for Advancing Translational Sciences [NCATS] NIH Chemical Genomics Center [NCGC] U.S. Environmental Protection Agency [EPA] National Institutes of Environmental Health Sciences [NIEHS] National Toxicology Program [NTP] U.S. Food and Drug Administration [FDA] Tox21 Assay Overview: Hypoxia-inducible factor-1 (HIF-1) is the major hypoxia-regulated transcription factor that controls cellular responses to low oxygen concentration. HIF-1 is composed of two subunits: hypoxia responsive HIF-1-alpha and constitutively expressed HIF-1-beta, which is also known as aryl hydrocarbon receptor nuclear translocator. During hypoxic conditions, HIF-1-alpha heterodimerizes with HIF-1-beta and translocates into the nucleus where the HIF-1 complex binds to the hypoxia-response element (HRE) and activates expression of target genes such as VEGF (vascular endothelial growth factor). The HIF-1 pathway is essential to normal growth and development, and is involved in the pathophysiology of cancer, inflammation, and ischemia. Using a beta-lactamase reporter-gene under control of the hypoxia response element, a cell-based assay [CellSensor(TM) HRE-bla ME-180 from Life Technologies, Carlsbad, CA] was used to measure hypoxia-induced signaling. Tox21 10K library compounds were measured for their ability to induce the reporter gene activity.
Tox21 Assay Protocol Summary: HRE-bla ME-180 cells were dispensed at 2,000 cells per well in 6 uL of assay medium containing 0.5% dialyzed FBS into black wall/clear-bottom 1536-well plates using a Multidrop Combi (Thermo Scientific, Waltham, MA) dispenser. After the assay plates were incubated at 37C and 5% CO2 for 5 hrs, 23 nL of compounds dissolved in DMSO, positive controls or DMSO only was transferred to each well of the assay plate using a Pintool station (Kalypsys, San Diego, CA). The assay plates were incubated at 37C and 5% CO2 for 17 hrs. One uL of LiveBLAzerTM B/G FRET substrate (CCF4-AM) (Life Technologies) was added to each well using a Flying Reagent Dispenser (Aurora Discovery, San Diego, CA).
On the % scale 0 is the no-effect control and ±100 the full control effect.

Row | SMILES | activation | outcome
1 | COc1ccc(-c2ccccc2)cc1NNC(=O)OC(C)C | 3.17% | 
2 | CCOP(=S)(Oc1ccc([N+](=O)[O-])cc1)c1ccccc1 (stereo not given) | 2.49% | 
3 | Sc1ccccc1Cl | 0.0337% [at 35.5 µM] | 
4 | CC(C)O.CC(C)O.OCCN(CCO)CCO.OCCN(CCO)CCO.[Ti] | 0.393% | 
5 | CC1CC(CC2CCC(N)C(C)C2)CCC1N (stereo not given) | 0.0543% | 
6 | C=CCOC(C)=O | -0.585% | 
7 | Cc1ccccc1C(=O)Nc1cccc(OC(C)C)c1 | -1.08% | 
8 | O=C(O)C(F)(F)C(F)(F)C(F)(F)C(F)(F)C(F)(F)C(F)(F)C(F)(F)C(F)(F)C(F)(F)C(F)(F)F | -1.49% | 
9 | CCOP(=S)(OCC)SCSCC | -1.41% | 
10 | CCOP(=O)(OCC)SCCSCC |  | inactive
11 | CCOC(=O)CBr | 0.0604% | 
12 | c1cc2ccc3cccc4ccc(c1)c2c34 | -1.25% | 
13 | CC(C)(OO)c1ccccc1 | -1.32% | 
14 | NC(=O)C(Cl)(Cl)Cl | -0.332% | 
15 | CC[C@H]1C[C@H]2[C@@H]3CCC4=CC(=O)CC[C@@H]4[C@H]3CC[C@]2(C)[C@H]1O | 0.848% [at 35.5 µM] | 
16 | O=Cc1ccc2c(c1)OCO2 | 0% | 
17 | N#CCc1ccccc1 | -0.0729% | 
18 | N#C/C(N)=C(/N)C#N | 1.44% | 
19 | C[C@]12CC[C@H]3[C@@H](CCC4=CC(=O)CC[C@@H]43)[C@@H]1CC[C@@H]2OC(=O)CCC1CCCCC1 | -1.43% [at 35.5 µM] | 
20 | C=CC(C)=O | 0.0404% | 

Row | SMILES | activation | outcome
21 | Cc1c(F)c(F)c(COC(=O)C2C(/C=C(\Cl)C(F)(F)F)C2(C)C)c(F)c1F (stereo not given) | 2.47% | 
22 | COC(N)=O | -1.65% | 
23 | C=COC(C)=O | 0.51% | 
24 | Brc1ccc(Oc2ccccc2)cc1 | -0.166% | 
25 | CC(C)=CCOc1c2occc2cc2ccc(=O)oc12 | -2.87% [at 35.5 µM] | 
26 | C=C(C#N)CCC#N | -1.41% | 
27 | O=C(O)c1ccccc1C(=O)Nc1cccc2ccccc12 | -0.688% | 
28 | CC(C)(C)c1cc([N+](=O)[O-])cc([N+](=O)[O-])c1O | -0.21% | 
29 | O=C(CCl)c1ccc(Cl)cc1Cl | 3.1% | 
30 | CC(Cl)Cl | -0.151% | 
31 | O=S1(=O)OC(c2cc(Br)c(O)c(Br)c2)(c2cc(Br)c(O)c(Br)c2)c2ccccc21 | 0.328% | 
32 | CC(C)(C)C(O)C(Oc1ccc(Cl)cc1)n1cncn1 (stereo not given) | -1.9% | 
33 | O=C1NCN(c2ccccc2)C12CCN(CCCOc1ccc(F)cc1)CC2 | 0.592% [at 35.5 µM] | 
34 | C=CC(=O)OC(C)(C)C | -1.29% | 
35 | CO[C@@H]1[C@H](OC(=O)NC(=O)CCl)CC[C@]2(CO2)[C@H]1[C@@]1(C)O[C@@H]1CC=C(C)C | -0.119% [at 15.8 µM] | 
36 | CC(=O)CCC(C)=O | 1.1% | 
37 | C[N+](C)(C)CCCl | -0.177% | 
38 | CCOP(=S)(OCC)Oc1nc(Cl)c(Cl)cc1Cl | 0.14% | 
39 | NCCCNCCCN | -0.872% | 
40 | CC1Sc2c(C(=O)O)c(=O)c3cc(F)c(N4CCNCC4)cc3n21 (stereo not given) | -0.596% [at 35.5 µM] | 
